In ChEMBL document CHEMBL3433997, “St. Jude Leishmania screening dataset” (2016) one finds inhibition data, which are given here for 33 molecules.

Broadly, the inhibition is the drop in the measured response relative to a control, in per cent.

Holding throughout (type): functional
Test [1] deals with Solute carrier family 2, facilitated glucose transporter member 1 (Homo sapiens) (UniProt P11166). The experiment in a line: ST_JUDE_LEISH: Cytotoxicity at 2uM final concentration against transgenic Leishmania Mexicana promastigotes LmGLUT1 that are glucose transport deficient and complemented with the human glucose transporter GLUT1. Activity is measured by DNA content using SYBR green in vitro.
Chain of Solute carrier family 2, facilitated glucose transporter member 1 (Homo sapiens) (P11166 whole entry): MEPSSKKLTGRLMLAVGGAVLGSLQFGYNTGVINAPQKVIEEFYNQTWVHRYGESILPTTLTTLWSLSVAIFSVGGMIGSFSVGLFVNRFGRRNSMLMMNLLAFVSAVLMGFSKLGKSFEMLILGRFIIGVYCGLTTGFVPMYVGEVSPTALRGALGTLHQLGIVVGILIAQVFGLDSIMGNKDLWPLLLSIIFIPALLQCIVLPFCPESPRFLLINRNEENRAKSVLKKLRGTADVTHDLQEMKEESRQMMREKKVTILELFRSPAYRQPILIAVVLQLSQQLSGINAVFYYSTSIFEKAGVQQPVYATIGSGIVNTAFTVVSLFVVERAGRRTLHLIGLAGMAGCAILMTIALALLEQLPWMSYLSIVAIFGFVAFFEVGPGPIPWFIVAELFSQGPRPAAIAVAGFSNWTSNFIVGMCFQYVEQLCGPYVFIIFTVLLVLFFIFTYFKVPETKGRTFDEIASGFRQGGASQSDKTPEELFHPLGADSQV

Test [2] concerns the target Hexose transporter 1 (Plasmodium falciparum) (UniProt O97467). As to the kind of experiment: ST_JUDE_LEISH: Cytotoxicity at 2uM final concentration against transgenic Leishmania Mexicana promastigotes LmPfHT that are glucose transport deficient and complemented with the Plasmodium falciparum hexose transporter. Activity is measured by DNA content using SYBR green in vitro.

Test [3] has as its target Glucose transporter (Leishmania mexicana) (UniProt O61059). As to the kind of experiment: ST_JUDE_LEISH: Cytotoxicity at 2uM final concentration against transgenic Leishmania Mexicana promastigotes LmGT2 that are glucose transport deficient and complemented with the L. Mexicana glucose transporter 2. Activity is measured by DNA content using SYBR green in vitro.

As for `CCc1cccc(-n2c(=O)c3cccnc3n2CC(=O)NCc2ccccc2Cl)c1`, the inhibition in test [1] was determined as 9.08%; in test [2], 9.17%; in test [3], 4.33%.
In the case of `COc1ccc(C(=O)NCc2ccccc2-c2ccc(C(C)(C)C)cc2)cc1O`, the inhibition in test [1] was found to be 3.25%; in test [2] it was 5.39%; in test [3], 1.49%.
With `O=C(c1cc2nc3c(c(C(F)(F)F)n2n1)CCc1ccccc1-3)N1CCN2CCCC2C1` (centres undefined), the inhibition came out at 2.06% in test [1], 2.1% in test [2] and 2.07% in test [3].
Turning to `COc1c(C2CCN(CCCCNC(=O)C=Cc3cc4cc(Cl)ccc4o3)CC2)ccc2c1CCCC2`, the inhibition in test [1] is 2.11%; in test [2], 0.56%; in test [3], 0.08%.
The like results for `COCCNCc1cccc(-c2ccc3nccc(Nc4cc(O)ccc4C)c3c2)c1` were, in that order, 3.68%, 4.21% and 4.38%.
Turning to `CN(C)CCNc1cc(-c2ccc3ccccc3c2)nc2ccccc12`, the inhibition is 1.3% in test [1], 2.94% in test [2] and -0.48% in test [3].
The matching figures for `O=C(/C=C/c1ccc(Cl)c(Cl)c1)NCCCCCN1CCCC(CNC(=O)Nc2ccc(C(F)(F)F)cc2)C1` (centres undefined): 4.18%, 3.11% and 1.39%.
The matching figures for `Cn1cc(C2CCN(CCCCNC(=O)c3ccc(-c4ccc(C(F)(F)F)cc4)c(CO)c3)CC2)c2ccccc21`: 4.11%, 3.1% and 2.35%.
Consider `O=C(/C=C/c1ccc(Cl)c(Cl)c1)NCCCCCN1CC[C@H](NC(=O)Nc2ccc(Oc3ccccc3)cc2)C1`, for which the figures for the inhibition in test [1], in test [2] and in test [3] were -0.32%, -1.24% and 1.17%, respectively.
The matching figures for `O=C(/C=C/c1ccc(Cl)c(Cl)c1)NCCCCCN1CCCN(C(=S)Nc2cccc(Cl)c2)CC1`: 0.6%, -0.74% and 0.17%.
Turning to `CCOC(=O)c1ccc(NC(=O)Nc2ccc(-c3cccc(-c4nc5cccc(C)c5[nH]4)c3)cc2)cc1`, the results for the inhibition in test [1], in test [2] and in test [3] were -0.01%, -0.4% and -0.76%, respectively.
Take `O=c1c2sc(-c3ccc(Cl)cc3)cc2ncn1Cc1ccc(OCCN2CCCC2)c2ccccc12`: the results for the inhibition in test [1], in test [2] and in test [3] were 4.34%, 2.61% and 1.85%, respectively.
The matching figures for `CN(C)Cc1cc2c(O)c(Cc3ccccc3)ccc2o1`: 2.65%, 4.63% and 3.94%.
As for `NC(=O)N1CCN(Cc2ccc(Br)cc2)CC1`, the inhibition stood at 0.39% in test [1], 1.05% in test [2] and 1% in test [3].
As for `NC(Cc1cccc(I)c1)C(=O)NCC1CCCO1` (centres undefined), the inhibition was 1.94% in test [1], 0.37% in test [2] and 0.96% in test [3].
For `CCOc1ccc2[nH]c(C)cc(=NN=Cc3cccc(C)n3)c2c1`, the inhibition in test [1] is 3.19%; in test [2], 7.58%; in test [3] it was 2.54%.
As to `CC(O)c1cccc(-c2ccc(Nc3ccnc4cc(-c5nccs5)ccc34)cc2)c1` (centres undefined), the values for the inhibition in test [1], in test [2] and in test [3] were 4.55%, 4.09% and 4.15%, respectively.
For `c1ccc(-n2ncc(CNCc3ccc(-c4ccc(-c5nc6ccccc6[nH]5)s4)cc3)n2)cc1`, the inhibition in test [1] is 2.35%; in test [2] it was 2.45%; in test [3], 0.43%.
In the case of `COc1ccc(CNc2nc(NCCc3ccccc3)c3cc(OC)c(OC)cc3n2)cc1OC`, the inhibition worked out at 3.4% in test [1], 3.46% in test [2] and 2.54% in test [3].
Turning to `O=C(NC1CCN(Cc2ccc(Cl)cc2)CC1)c1cn(-c2ccccc2)nc1-c1cccnc1`, the results for the inhibition in test [1], in test [2] and in test [3] were 1.12%, 0.95% and 1.49%, respectively.
For `CN1CCN(Cc2ccc(-c3ccc4c(Nc5ccc(Oc6ccccn6)cc5)ccnc4c3)o2)CC1`, the inhibition is -0.46% in test [1], 0.11% in test [2] and -1.97% in test [3].
For `Cn1cnc(CCNC(=O)c2cccc(-c3ccc(-c4nc5cc(F)ccc5[nH]4)cc3)c2)c1`, the inhibition in test [1] worked out at 1.27%; in test [2], 1.88%; in test [3] it was 0.3%.
The matching figures for `Cc1cccc(N2C(N)=NC(N)=NC2(C)C)c1C`: 0.74%, 1.41% and 1.09%.
Turning to `CC1(C)[C@H]2CC[C@@H](CNc3nc(NCC(=O)Nc4ccc5ccccc5c4)nc(N4CCC(N5CCCC5)CC4)n3)[C@@H]1C2`, the results for the inhibition in test [1], in test [2] and in test [3] were 0.95%, 2.52% and 2.89%, respectively.
Regarding `O=C(Nc1ccc(OC2CCN(Cc3ccsc3)CC2)c(Cl)c1)c1cccs1`, the inhibition in test [1] amounted to 7.63%; in test [2], 2.38%; in test [3], 2.85%.
`CC(C)Oc1cc2c(cc1NS(=O)(=O)c1ccc(-c3cccs3)cc1)CCN(C)CC2`: the inhibition is 5.11% in test [1], 2.07% in test [2] and 1.94% in test [3].
Take `COc1ccc(N2C(N)=NC(N)=NC2(C)C)cc1OC`: the inhibition in test [1] turned out to be 3.76%; in test [2], 5.41%; in test [3], 5.83%.
For the molecule `COc1ccccc1CCNc1nc(C)cc(N[C@@H](Cc2ccccc2)C(=O)NCc2cccc(F)c2)n1`, the figures for the inhibition in test [1], in test [2] and in test [3] were 5.91%, 1.53% and 5.51%, respectively.
Regarding `O=S(=O)(NCCN1CCCC1)c1ccc(-c2cccc(CNCCc3cccs3)c2)cc1`, the results for the inhibition in test [1], in test [2] and in test [3] were 5.24%, 5.07% and 3.91%, respectively.
With `CC(NCC(O)Cn1c2ccccc2c2ccccc21)c1ccccc1` (centres undefined), the values for the inhibition in test [1], in test [2] and in test [3] were 0.86%, 1.68% and -1.46%, respectively.
Take `COc1c(C2=CCN(CCCCNC(=O)c3ccc(-c4ccc(C#N)cc4)cc3)CC2)c(C)cc2c1C(C)(C)CCC2(C)C`: the values for the inhibition in test [1], in test [2] and in test [3] were 2.63%, 2.18% and 0.96%, respectively.
`COc1cccc(-c2cnc(-c3ccncc3)nc2C2CCN(Cc3ccc(NC(C)=O)cc3)CC2)c1`: the figures for the inhibition in test [1], in test [2] and in test [3] were 3.49%, 4.22% and 1.53%, respectively.
Turning to `Cc1cccc(CNc2nc(C)cc(N[C@@H](CC(C)C)C(=O)NCc3cccc(F)c3)n2)c1`, the inhibition was 4.53% in test [1], 3.4% in test [2] and -0.42% in test [3].
